HIF activator: HIF pathway transcriptional activation. U2OS HRE-luciferase reporter, luminescence; normalized: DMSO 0%, desferrioxamine 100%. activation, % at 7.5 µM (by protocol). actives 0.32% (n = 300,000);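 active = mean activation of at least 10% of the iron chelator positive control signal, with at least half of replicates also reaching 10%; inconclusive = mean and replicate majority disagree about reaching 10%; inactive = mean and most replicates under 10%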
AHR activator: activators of human aryl hydrocarbon receptor | AHR-responsive luciferase reporter cells, luminescence | activation, % at 5 µM | actives 2.5% (n = 320,000) | AID 2796; in the data active = activation above about 47%;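 also: 0% = vehicle wells and 100% = reference agonist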
PolyA inh: yeast polyadenylation inhibition. AID 1875. activity score, % at 12 µM. S. cerevisiae SKY197-pL101 polyadenylation reporter, beta-gal luminescence; efflux-impaired pdr1/pdr3 knockout yeast; score 100 = 6 SD above DMSO. actives 0.02% (n = 300,000);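 active = lowest replicate activity score at least 50, where 100 means six control SD above control mean; inconclusive = lowest score under 50 but half or more replicates reach 50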;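 also: yeast exposed to compound for 9 h at 30 °C; higher score means more reporter readthrough which indicates perturbed polyadenylation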
Platelet DG rel: platelet dense granule release activity; inhibition, %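 (compounds screened at 7.5 µM in platelet-rich plasma)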; human platelet-rich plasma, SFLLRN dense granule ATP release, luminescence; actives 0.22% (n = 300,000);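 active = mean replicate score, as percent of positive control, at or above 50; inconclusive = mean below 50 but at least one replicate at or above 50; inactive = mean and every replicate below 50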
pCIP destab: lowers stability of the mouse p/CIP coactivator protein. decrease of EGFP signal, % at 10 µM. AID 1984. F442A p/CIP-EGFP cells, EGFP fluorescence, 16 h. actives 0.01% (n = 290,000). Q05BA5;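 active = EGFP signal decrease of at least 30% at 10 µM or well 3 SD below plate mean, unless failing retest; inactive = the rest, including hits failing retest or dose response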
Target sequence (Q05BA5 1-1403): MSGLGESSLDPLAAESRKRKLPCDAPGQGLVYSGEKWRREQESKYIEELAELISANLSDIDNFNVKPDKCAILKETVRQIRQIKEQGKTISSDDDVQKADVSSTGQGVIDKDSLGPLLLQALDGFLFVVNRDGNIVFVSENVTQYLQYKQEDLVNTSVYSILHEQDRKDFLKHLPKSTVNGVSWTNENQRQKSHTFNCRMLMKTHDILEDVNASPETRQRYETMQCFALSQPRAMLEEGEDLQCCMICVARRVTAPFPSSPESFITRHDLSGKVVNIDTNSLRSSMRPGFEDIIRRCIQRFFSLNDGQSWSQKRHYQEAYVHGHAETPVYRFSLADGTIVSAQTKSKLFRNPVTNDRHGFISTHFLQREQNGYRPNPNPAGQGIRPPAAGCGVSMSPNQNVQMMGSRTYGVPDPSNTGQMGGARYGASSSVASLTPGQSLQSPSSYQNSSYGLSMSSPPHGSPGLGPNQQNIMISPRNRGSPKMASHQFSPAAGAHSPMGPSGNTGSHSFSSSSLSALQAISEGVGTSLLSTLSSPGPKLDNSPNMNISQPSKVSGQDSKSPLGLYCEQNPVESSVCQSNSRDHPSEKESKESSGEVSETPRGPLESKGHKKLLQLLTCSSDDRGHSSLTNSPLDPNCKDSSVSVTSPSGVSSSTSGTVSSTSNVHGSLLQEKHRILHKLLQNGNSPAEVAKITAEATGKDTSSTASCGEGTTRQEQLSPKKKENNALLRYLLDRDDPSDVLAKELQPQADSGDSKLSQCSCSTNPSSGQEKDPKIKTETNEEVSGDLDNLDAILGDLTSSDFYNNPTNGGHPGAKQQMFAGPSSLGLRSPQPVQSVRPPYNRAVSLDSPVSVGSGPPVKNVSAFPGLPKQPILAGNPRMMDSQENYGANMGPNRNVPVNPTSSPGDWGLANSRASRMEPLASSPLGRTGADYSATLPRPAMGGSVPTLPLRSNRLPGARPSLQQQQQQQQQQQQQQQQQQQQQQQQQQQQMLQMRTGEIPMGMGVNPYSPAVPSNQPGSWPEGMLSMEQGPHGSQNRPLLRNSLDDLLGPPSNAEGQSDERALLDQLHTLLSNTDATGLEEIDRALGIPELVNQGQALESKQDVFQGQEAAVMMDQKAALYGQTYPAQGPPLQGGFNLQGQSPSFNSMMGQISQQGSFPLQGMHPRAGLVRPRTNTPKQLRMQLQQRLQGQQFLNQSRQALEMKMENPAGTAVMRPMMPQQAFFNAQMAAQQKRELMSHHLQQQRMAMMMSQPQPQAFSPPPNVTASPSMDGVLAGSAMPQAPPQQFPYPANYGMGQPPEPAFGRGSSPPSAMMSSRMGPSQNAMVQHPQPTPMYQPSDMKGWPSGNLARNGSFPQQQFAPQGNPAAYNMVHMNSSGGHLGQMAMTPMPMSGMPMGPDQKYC
* marks the source's active call; other numbers are inactive results; ? = inconclusive; nt = no result shown. The list is not random: actives were taken first. Their share in the collection is about 2.8%.

SMILES	HIF activator	AHR activator	PolyA inh	Platelet DG rel	pCIP destab
O=C1CC(Sc2nnc(-c3ccccc3)o2)C(=O)N1c1ccccc1 (centres undefined)	1	-3	-20	9	0
CCCOc1ccc(C(F)(F)F)cc1NC(=O)CCc1c(C)noc1C	nt	-1	nt	nt	nt
Cc1cc([N+](=O)[O-])ccc1-c1ccc(C2Nc3ccccc3C(=O)N2O)o1 (centres undefined)	0	-1	7	2	7
Cc1c(C(=O)Nc2nc3ccccc3[nH]2)oc2ccccc12	0	68*	-2	8	3
COc1ccc2c(c1)c(=O)c(C(=O)O)c(-c1ccc3c(c1)OCO3)n2C	0	0	-7	-15	-8
Cc1ccc(-c2nc(S(=O)(=O)c3ccccc3)c(SCC(=O)NCC3CCCO3)o2)cc1 (centres undefined)	-1	7	-4	-3	-11
O=C(COC(=O)/C=C/c1ccco1)Nc1cccc([N+](=O)[O-])c1	0	1	17	20	-13
COc1cccc(C2C3=C(N=c4s/c(=C\c5ccccc5O)c(=O)n42)c2ccccc2CC3)c1OC (centres undefined)	616*	2	32	-1	-10
CCN(CC)S(=O)(=O)c1ccc(N/N=C(\C)c2ccc(OC)cc2O)nc1	9.6*	1	-2	-1	0
O=C(NC1CCCCC1)c1ccc2c(c1)OCCO2	1	12	0	5	-5
O=C(Nc1ccccc1)C1=C[C@H](c2ccc3c(c2)OCO3)C[C@H](OCc2ccc(CO)cc2)O1	2	8	0	-1	-17
COc1ccc(NC(=O)c2cc(OC)c(OC)c(OC)c2)cc1S(=O)(=O)N1CCCCC1	-1	4	12	12	-1
COc1ccc(C(=O)Nc2ccccc2C(=O)Nc2ccncc2)cc1	2	61*	2	10	-13
COc1cc(C(=O)OCC(=O)N2CCC(C)CC2)cc2c1OCCO2	nt	0	nt	nt	nt
Cn1c(SCC(=O)N/N=C/c2cccs2)nc2ccccc21	nt	16	-17	1	-11
Cc1c(/C=C2\NC(=O)NC2=O)c2ccccc2n1C	0	75*	-2	8	3
CCCCn1c(N)c(N(CC)C(=O)C2=COCCO2)c(=O)[nH]c1=O	0	-1	-15	9	nt
CCN(CC)c1ccc(/C=N/NC(=O)c2ccco2)cc1	1	6	9	2	8
O=C(COC(=O)c1c[nH]c(=O)[nH]c1=O)Nc1ccccc1Br	-1	1	-7	82*	1
COc1ccc(-c2nnc(Nc3nc4c(OC)cccc4s3)o2)c(OC)c1	2	26	31	5	-2
Cc1cccc(Nc2n[nH]c(C)c2[N+](=O)[O-])c1	4	59*	13	-13	-1
COc1ccc(C(=O)N2CCCC(c3nc(-c4ccc(OC)c(OC)c4)no3)C2)c(OC)c1 (centres undefined)	0	3	-3	50*	-3
COc1cc(OC)c(N2CC(C(=O)NCCC3=CCCCC3)CC2=O)cc1Cl (centres undefined)	nt	0	nt	nt	nt
O=c1[nH]c(CSc2nc3ccccc3s2)nc2cc(Cl)ccc12	2	53*	-10	-13	-10
O=C(CSc1nc2ccccc2[nH]1)NC(=O)NCc1ccco1	0	32	14	-3	-7
SMILES	HIF activator	AHR activator	PolyA inh	Platelet DG rel	pCIP destab
CC(/C=N/Nc1nnc2c(n1)[nH]c1ccccc12)=C\c1ccco1	1	73*	12	-12	-1
Cc1ccc(NC2CCCN(C(=O)C3CCCCC3)C2)cc1C (centres undefined)	?	60*	3	-6	-1
O=C(NC(=S)Nc1ccc2c(c1)OCO2)c1ccc(Cl)cc1	4	53*	14	0	-24
COc1ccc(-c2nc3ccccc3o2)cc1NC(=O)c1ccc(Br)o1	0	77*	-3	13	7
Cn1cc(C(=O)C(=O)N2CCCc3ccccc32)c2ccccc21	1	68*	4	1	12
Cc1cccc(C)c1Nc1c(-c2ccccn2)nc2ccccn12	28*	2	9	-16	-7
Cc1cc(NC(=O)CSc2nc(-c3cccs3)cc(C(F)(F)F)n2)no1	0	0	14	-3	-31
CC(C)(C)n1[nH]c2c3c(ccc2c1=O)C(=O)c1ccccc1C3=O	-1	50*	-52	1	1
Cc1ncsc1CCSc1nc2ccccc2c(=O)n1C	nt	96*	-8	11	-14
O=C1N=c2ccccc2=C1c1sc(=S)n(NC(=O)c2cccc(O)c2)c1O	-15	nt	3	-6	2
CCOCC(=O)Nc1cc(C(=O)Nc2ccc(F)cc2)ccc1Cl	0	63*	4	1	3
O=C(CSc1cn[nH]n1)Nc1ccc(Cl)cc1Cl	0	0	-14	2	-4
Cc1[nH]c2ccccc2c1/C=N/NC(=O)c1cccc([N+](=O)[O-])c1	0	48*	3	4	-8
Cc1cnc(C(=O)Nc2nnc(C3CC3)s2)cn1	0	10	3	2	-3
COc1ccc(OC)c(-c2nn(-c3ccccc3)cc2C(=O)NCC(c2ccco2)N2CCCC2)c1 (centres undefined)	nt	1	nt	nt	nt
O=C(CCNC(=O)c1ccccc1Cl)NNC(=O)c1ccccc1O	1	68*	17	-2	nt
CCn1c(C)nc2cc(C(=O)N/N=C/c3cccc(O)c3O)ccc21	43*	-2	-13	1	-19
S=C(NCc1ccc2c(c1)OCO2)NC1CCN(Cc2ccccc2)CC1	0	-1	0	3	-18
O=C(Nc1ccccc1)C(=O)Nc1ccccn1	-3	2	7	11	-4
CCCC(=O)Nc1ccc(C(=O)Nc2cc(C(F)(F)F)ccc2Cl)cc1	0	63*	-10	17	-1
CCOc1ccc(NS(=O)(=O)c2ccc(C(=O)N(C)Cc3cccc(OC)c3OC)cc2)cc1	0	3	27	2	-20
O=C(CSc1nc2ccccc2[nH]1)N=Nc1c(O)[nH]c2ccccc12	1	53*	20	-5	-8
CCCc1nn(C)c(C(=O)Nc2cccc(Cl)c2)c1Cl	nt	89*	15	9	1
Oc1ccc(/C=N/Nc2cc(N3CCCC3)nc(N3CCCC3)n2)cc1	0	3	-15	-14	9
CN(C)c1ccc(C=Nc2ccccc2)cc1	nt	1	-23	4	-10
CCOC(=O)N1CCN(Cc2nc3cc(NC(=O)c4ccco4)ccc3n2C)CC1	1	6	17	4	-6
COc1cc(Br)c(CC(=O)NC2CC2)cc1OC	1	1	0	-1	-4
COc1ccc(N2CCN(c3ccc(S(=O)(=O)N(C(C)C)C(C)C)cn3)CC2)cc1	0	-2	-5	3	-6
